In ChEMBL document CHEMBL3988442, “University of Dundee, Small-Polar-MMV Screening Library” (2021):

Each molecule was assayed against AMP-activated protein kinase, AMPK (Homo sapiens) (UniProt P54646+O43741+P54619+Q9UGJ0+Q9Y478+Q13131+Q9UGI9) (assay: AMP-dependent Kinase enzyme assay. An in vitro enzyme assay that detects ADP turnover that is directly proportional to AMPK activity. This uses naive AMPK that is activated during the assay with MK-8722). Settings: 30 µM.
Format: functional
Design: scale not given: direction of the effect not stated beside the values

Compound	Percent Effect [%]
CCC1CN(c2nnc(C)c(C)c2C#N)CCO1 (stereo not given)	-17.9
COC(=O)c1ccccc1NC(=O)c1nc2ccccc2n(C)c1=O	1.48
CCn1cnnc1C1CCN(C(=O)c2ccc(C(=O)OC)s2)CC1	4.62
COc1ccc(NC(=O)CNc2cccc3c2CCCC3)c(OC)c1	-0.0771
Cc1ccc(N2CCCC(NCc3cccc4c3OCCO4)C2)nn1 (stereo not given)	-11.3
Cc1nc(CN2C(=O)C[C@@H]3[C@@H]2CCN3C(=O)C2CCOCC2)cs1	-5.72
Cc1cnn(CC2CCCCN2CCC(=O)Nc2cc(C)on2)c1 (stereo not given)	-0.138
COCC(=O)N1CCC2(CC1)COCCN2CCN(C)C	-0.00705
CCc1n[nH]c(C2CN(Cc3nccn3CC)CCO2)n1 (stereo not given)	-2.5
CCOc1cccc(NS(=O)(=O)c2cc(C)c(C(=O)O)s2)c1	-13.3
CCCNC(=O)c1sc(Nc2ccc(Cl)cn2)nc1C	-1.88
CC(C)c1ncc2c(n1)CN(Cc1nc(Cc3ccccc3)no1)CC2	-1.07
CS(=O)(=O)NC1CCN(C(=O)NCCNc2ccccn2)CC1	0.725
OCC1CCCN1c1cc(NCc2ccc(Cl)s2)ncn1 (stereo not given)	-3.63
COc1cc(CCC(=O)NC2CC2)ccc1OCC(F)(F)F	-5.56
CCS(=O)(=O)c1ccc(N2CCC(NC(C)=O)CC2)cc1	0.562
CC(=O)c1cn(CCC(=O)N[C@H](C(=O)O)C(C)C)c2ccccc12	3.61
CCS(=O)(=O)c1ccc(N2CCC(NC(=O)c3cnn(C)c3)CC2)cc1	-5.84
Cc1nc[nH]c1-c1nc2cc(S(=O)(=O)N3CCCC3)ccc2n1C	12.9
CCN(CCn1cccn1)Cc1nc(-c2ccccc2F)oc1C	-5.26
